Active and inactive are the calls of the source. The calls were made as follows: active = hit-call score of the fitted dose curve at least 0.9, where 1 is the maximum; inactive = score below 0.9.
Experiments:
Conditions in all cases: mRNA level, 48 h; actives raise or lower the signal
[1] = read-out: Glutathione S-transferase M3 (GSTM3), GSTM3 (gene 2947); assay: LTEA_HepaRG_GSTM3: Life Technologies and Expression Analysis (LTEA) Assay for Glutathione S-transferase M3 (GSTM3) using HepaRG (AID 2283501)
How it was run: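 qRT-PCR read-out of GSTM3 transcript, normalized to three housekeeping genes, from human HepaRG cells after 48 h chemical exposure. Eight-point half-log series, top 100 uM, 0.5% DMSO vehicle; gain or loss fitted relative to DMSO baseline.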

[2] = read-out: Heat shock 70 kDa protein 1 (HSPA1A), gene 3303; assay: LTEA_HepaRG_HSPA1A: Life Technologies and Expression Analysis (LTEA) Assay for Heat shock 70 kDa protein 1 (HSPA1A) using HepaRG (AID 2283502)
How it was run: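 HSPA1A expression measured by qRT-PCR with ACTB/GAPDH/POLR2A normalization; curves fitted in both directions relative to DMSO vehicle. Exposure: 48 h in HepaRG cells, duplicate 8-point half-log series from 100 uM, 0.5% DMSO, serum-free induction medium.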

[3] = read-out: Hypoxia-inducible factor 1-alpha (Homo sapiens) (UniProt Q16665); assay: LTEA_HepaRG_HIF1A: Life Technologies and Expression Analysis (LTEA) Assay for Hypoxia-inducible factor 1 (HIF1A) Trancription factor using HepaRG (AID 2283503)
How it was run: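 HIF1A transcript level read by qRT-PCR (ACTB, GAPDH, POLR2A normalization) after 48 h chemical exposure of HepaRG cultures. Eight half-log concentrations, top 100 uM, 0.5% DMSO vehicle, duplicates; bidirectional curve fit against DMSO baseline.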

[4] = read-out: 3-Hydroxy-3-Methylglutaryl-CoA Synthase 2 (HMGCS2), HMGCS2 (gene 3158); assay: LTEA_HepaRG_HMGCS2: Life Technologies and Expression Analysis (LTEA) Assay for 3-Hydroxy-3-Methylglutaryl-CoA Synthase 2 (HMGCS2) using HepaRG (AID 2283504)
How it was run: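 qRT-PCR read-out of HMGCS2 transcript, normalised to three housekeeping genes, in HepaRG cells after 48 h chemical exposure. Eight-point curves from 100 uM, half-log dilutions, 0.5% DMSO vehicle; gain or loss fitted relative to DMSO baseline.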

HGF (gene 3082) = assay: LTEA_HepaRG_HGF: Life Technologies and Expression Analysis (LTEA) Assay for Hepatocyte Growth Facto (HGF) using HepaRG (AID 2283505)
How it was run: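 HepaRG, 48 h dosing, 8-pt half-log series from 100 uM in 0.5% DMSO, duplicates. Readout: TaqMan qRT-PCR of HGF mRNA, housekeeping-normalized; bidirectional curve fit vs DMSO baseline.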

[5] = read-out: Insulin Like Growth Factor 1 (IGF1), IGF1 (gene 3479); assay: LTEA_HepaRG_IGF1: Life Technologies and Expression Analysis (LTEA) Assay for Insulin Like Growth Factor 1 (IGF1) using HepaRG (AID 2283506)
How it was run: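 Expression measured by TaqMan qRT-PCR on a Fluidigm array, with three housekeeping genes for normalisation, after 48 h treatment of HepaRG cells. Top concentration 100 uM with half-log steps, 0.5% DMSO vehicle, bidirectional fit.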

[6] = read-out: Intercellular Adhesion Molecule 1 (ICAM1), ICAM1 (gene 3383); assay: LTEA_HepaRG_ICAM1: Life Technologies and Expression Analysis (LTEA) Assay for Intercellular Adhesion Molecule 1 (ICAM1) using HepaRG (AID 2283507)
How it was run: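 HepaRG, 48 h exposure, 8-pt half-log series from 100 uM, 0.5% DMSO vehicle, duplicates. Readout: TaqMan qRT-PCR mRNA, housekeeping-normalized (ACTB/GAPDH/POLR2A). Bidirectional curve fit vs DMSO baseline.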

[7] = read-out: Insulin-like growth factor-binding protein 1 (IGFBP1), IGFBP1 (gene 3484); assay: LTEA_HepaRG_IGFBP1: Life Technologies and Expression Analysis (LTEA) Assay for Insulin-like growth factor-binding protein 1 (IGFBP1) using HepaRG (AID 2283508)
How it was run: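 qRT-PCR mRNA read-out (TaqMan, Fluidigm array), normalised to three housekeeping genes; HepaRG cells, 48 h exposure, 8-pt half-log series from 100 uM, 0.5% DMSO vehicle; bidirectional curve fit vs DMSO baseline.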

[8] = read-out: Interleukin 6 (IL6), IL6 (gene 3569); assay: LTEA_HepaRG_IL6: Life Technologies and Expression Analysis (LTEA) Assay for Interleukin 6 (IL6) using HepaRG (AID 2283509)
How it was run: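 Changes in IL6 mRNA, up or down relative to 0.5% DMSO controls, were derived from concentration-response curves in human HepaRG cells treated for 48 h at up to 100 uM, with ACTB, GAPDH and POLR2A as normalizers.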

[9] = read-out: Interleukin 6 Receptor (IL6R), IL6R (gene 3570); assay: LTEA_HepaRG_IL6R: Life Technologies and Expression Analysis (LTEA) Assay for Interleukin 6 Receptor (IL6R) using HepaRG (AID 2283510)
How it was run: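 IL6R transcript level by qRT-PCR after 48 h chemical exposure (8-point, half-log, max 100 uM, 0.5% DMSO vehicle) of HepaRG cells in serum-free induction medium. Normalized to three housekeeping genes; curves fitted in both directions relative to DMSO.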

[10] = read-out: Potassium channel subfamily K member 1 (KCNK1), KCNK1 (gene 3775); assay: LTEA_HepaRG_KCNK1: Life Technologies and Expression Analysis (LTEA) Assay for Potassium channel subfamily K member 1 (KCNK1) using HepaRG (AID 2283511)
How it was run: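 Human HepaRG cultures receive test chemicals for 48 h in 0.5% DMSO, top concentration 100 uM with half-log dilutions. Induction or suppression of KCNK1 mRNA relative to DMSO is derived by bidirectional fitting of qRT-PCR data.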

[11] = read-out: Keratin 19 (KRT19), KRT19 (gene 3880); assay: LTEA_HepaRG_KRT19: Life Technologies and Expression Analysis (LTEA) Assay for Keratin 19 (KRT19) using HepaRG (AID 2283512)
How it was run: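 HepaRG, 48 h chemical exposure, 8-pt half-log CRC from 100 uM, 0.5% DMSO vehicle, duplicates. Readout: TaqMan qRT-PCR of KRT19 mRNA, housekeeping-normalized (ACTB/GAPDH/POLR2A). Bidirectional fit vs DMSO baseline.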

[12] = read-out: JUN Transcription Factor, JUN (gene 3725); assay: LTEA_HepaRG_JUN: Life Technologies and Expression Analysis (LTEA) Assay for JUN Transcription Factor using HepaRG (AID 2283513)
How it was run: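 mRNA measured by TaqMan qRT-PCR after 48 h chemical exposure of HepaRG cultures; normalization to three housekeeping genes. Duplicate eight-point half-log curves from 100 uM in 0.5% DMSO; gain or loss fitted against DMSO baseline.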

[13] = read-out: MicroRNA 122 (MIR122), gene 406906; assay: LTEA_HepaRG_MIR122: Life Technologies and Expression Analysis (LTEA) Assay for MicroRNA 122 (MIR122) using HepaRG (AID 2283516); also: the transcript read is the microRNA miR-122
How it was run: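 Expression measured by microfluidic qRT-PCR with three housekeeping genes for normalisation, after 48 h treatment of HepaRG cultures. Eight concentrations (top 100 uM, half-log steps, 0.5% DMSO vehicle) in duplicate; gain or loss fitted relative to vehicle.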

[14] = read-out: matrix metalloproteinase-10 (MMP10), MMP10 (gene 4319); assay: LTEA_HepaRG_MMP10: Life Technologies and Expression Analysis (LTEA) Assay for matrix metalloproteinase-10 (MMP10) using HepaRG (AID 2283517)
How it was run: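 In differentiated HepaRG cultures kept in 0.5% DMSO, test chemicals act for 48 h over an eight-point range with a top dose of 100 uM. Expression is then quantified by TaqMan RT-PCR against ACTB, GAPDH and POLR2A.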

MYC, MYC (gene 4609) = assay: LTEA_HepaRG_MYC: Life Technologies and Expression Analysis (LTEA) Assay for MYC using HepaRG (AID 2283518)
How it was run: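 qRT-PCR read-out of MYC transcript (Fluidigm TaqMan, housekeeping-normalized) after 48 h chemical exposure of HepaRG cells; eight concentrations, top 100 uM, half-log steps. Bidirectional curve fitting against 0.5% DMSO vehicle baseline.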

[15] = read-out: matrix metalloproteinase-3 (MMP3), MMP3 (gene 4314); assay: LTEA_HepaRG_MMP3: Life Technologies and Expression Analysis (LTEA) Assay for matrix metalloproteinase-3 (MMP3) using HepaRG (AID 2283519)
How it was run: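 Human liver HepaRG cultures received chemicals (top concentration 100 uM, 0.5% DMSO) for 48 h in duplicate. MMP3 mRNA induction or loss was then assessed via TaqMan qRT-PCR with housekeeping-gene normalisation.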

[16] = read-out: Paternally Expressed 10 (PEG10), PEG10 (gene 23089); assay: LTEA_HepaRG_PEG10: Life Technologies and Expression Analysis (LTEA) Assay for Paternally Expressed 10 (PEG10) using HepaRG (AID 2283520)
How it was run: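 PEG10 transcript measured by Fluidigm qRT-PCR, normalized to three housekeeping genes, in HepaRG cells treated 48 h (highest 100 uM, half-log steps, 0.5% DMSO vehicle). Cells plated 48 h before switching to serum-free induction medium.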

Measured: outcome

Chain of Hypoxia-inducible factor 1-alpha (Homo sapiens) (Q16665 whole entry, looked up): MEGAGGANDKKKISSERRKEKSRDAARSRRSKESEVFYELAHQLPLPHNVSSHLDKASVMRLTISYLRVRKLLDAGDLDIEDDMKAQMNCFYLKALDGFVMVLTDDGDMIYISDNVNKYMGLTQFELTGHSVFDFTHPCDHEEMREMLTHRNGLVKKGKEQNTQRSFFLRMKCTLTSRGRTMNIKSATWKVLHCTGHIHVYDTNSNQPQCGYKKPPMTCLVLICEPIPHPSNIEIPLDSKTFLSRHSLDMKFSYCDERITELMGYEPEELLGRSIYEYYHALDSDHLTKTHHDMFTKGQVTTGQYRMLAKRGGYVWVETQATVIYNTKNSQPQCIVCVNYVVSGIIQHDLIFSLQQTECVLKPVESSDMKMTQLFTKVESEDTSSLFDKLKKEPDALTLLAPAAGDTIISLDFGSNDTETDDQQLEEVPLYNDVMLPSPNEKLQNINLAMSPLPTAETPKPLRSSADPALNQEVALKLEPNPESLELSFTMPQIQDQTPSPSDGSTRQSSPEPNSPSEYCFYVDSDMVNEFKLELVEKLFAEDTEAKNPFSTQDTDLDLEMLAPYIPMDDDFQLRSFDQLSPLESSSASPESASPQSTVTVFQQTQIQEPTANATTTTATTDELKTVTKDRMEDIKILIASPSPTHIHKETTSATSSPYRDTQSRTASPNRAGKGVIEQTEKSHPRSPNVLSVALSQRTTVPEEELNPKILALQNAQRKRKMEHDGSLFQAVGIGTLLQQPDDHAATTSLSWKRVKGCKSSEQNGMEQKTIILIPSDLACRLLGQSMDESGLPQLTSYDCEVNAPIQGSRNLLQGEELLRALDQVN

CCC1(c2ccccc2)C(=O)N=C(O)NC1=O (centres undefined)
inactive: all assays above

OCC1CO1 (centres undefined)
inactive: all assays above

Cc1ccc(O)cc1C
not listed: HGF (gene 3082)
inactive: all other assays above

O=[N+]([O-])c1ccccc1
inactive: all assays above

CCCCCCCc1ccc(O)cc1
inactive: all assays above
